{"source": "PubChem BioAssay AID1964107", "about": "(National Center for Advancing Translational Sciences (NCATS), 2024)", "note": "In all, about 31,000 compounds went through this assay and about 360 (1.2%) were called active. Roughly 8% stayed inconclusive and do not appear here. The call rests on the fitted dose curve. This excerpt belongs to a sample that is enriched for actives. On the % scale 0 is the no-effect control and ±100 the full control effect; potency means the concentration at half of the fitted maximal effect."}
{"target": "Polyprotein P1234 (Chikungunya virus (strain S27-African prototype)) (UniProt Q8JUX6)", "sequence (Q8JUX6 whole entry, looked up)": "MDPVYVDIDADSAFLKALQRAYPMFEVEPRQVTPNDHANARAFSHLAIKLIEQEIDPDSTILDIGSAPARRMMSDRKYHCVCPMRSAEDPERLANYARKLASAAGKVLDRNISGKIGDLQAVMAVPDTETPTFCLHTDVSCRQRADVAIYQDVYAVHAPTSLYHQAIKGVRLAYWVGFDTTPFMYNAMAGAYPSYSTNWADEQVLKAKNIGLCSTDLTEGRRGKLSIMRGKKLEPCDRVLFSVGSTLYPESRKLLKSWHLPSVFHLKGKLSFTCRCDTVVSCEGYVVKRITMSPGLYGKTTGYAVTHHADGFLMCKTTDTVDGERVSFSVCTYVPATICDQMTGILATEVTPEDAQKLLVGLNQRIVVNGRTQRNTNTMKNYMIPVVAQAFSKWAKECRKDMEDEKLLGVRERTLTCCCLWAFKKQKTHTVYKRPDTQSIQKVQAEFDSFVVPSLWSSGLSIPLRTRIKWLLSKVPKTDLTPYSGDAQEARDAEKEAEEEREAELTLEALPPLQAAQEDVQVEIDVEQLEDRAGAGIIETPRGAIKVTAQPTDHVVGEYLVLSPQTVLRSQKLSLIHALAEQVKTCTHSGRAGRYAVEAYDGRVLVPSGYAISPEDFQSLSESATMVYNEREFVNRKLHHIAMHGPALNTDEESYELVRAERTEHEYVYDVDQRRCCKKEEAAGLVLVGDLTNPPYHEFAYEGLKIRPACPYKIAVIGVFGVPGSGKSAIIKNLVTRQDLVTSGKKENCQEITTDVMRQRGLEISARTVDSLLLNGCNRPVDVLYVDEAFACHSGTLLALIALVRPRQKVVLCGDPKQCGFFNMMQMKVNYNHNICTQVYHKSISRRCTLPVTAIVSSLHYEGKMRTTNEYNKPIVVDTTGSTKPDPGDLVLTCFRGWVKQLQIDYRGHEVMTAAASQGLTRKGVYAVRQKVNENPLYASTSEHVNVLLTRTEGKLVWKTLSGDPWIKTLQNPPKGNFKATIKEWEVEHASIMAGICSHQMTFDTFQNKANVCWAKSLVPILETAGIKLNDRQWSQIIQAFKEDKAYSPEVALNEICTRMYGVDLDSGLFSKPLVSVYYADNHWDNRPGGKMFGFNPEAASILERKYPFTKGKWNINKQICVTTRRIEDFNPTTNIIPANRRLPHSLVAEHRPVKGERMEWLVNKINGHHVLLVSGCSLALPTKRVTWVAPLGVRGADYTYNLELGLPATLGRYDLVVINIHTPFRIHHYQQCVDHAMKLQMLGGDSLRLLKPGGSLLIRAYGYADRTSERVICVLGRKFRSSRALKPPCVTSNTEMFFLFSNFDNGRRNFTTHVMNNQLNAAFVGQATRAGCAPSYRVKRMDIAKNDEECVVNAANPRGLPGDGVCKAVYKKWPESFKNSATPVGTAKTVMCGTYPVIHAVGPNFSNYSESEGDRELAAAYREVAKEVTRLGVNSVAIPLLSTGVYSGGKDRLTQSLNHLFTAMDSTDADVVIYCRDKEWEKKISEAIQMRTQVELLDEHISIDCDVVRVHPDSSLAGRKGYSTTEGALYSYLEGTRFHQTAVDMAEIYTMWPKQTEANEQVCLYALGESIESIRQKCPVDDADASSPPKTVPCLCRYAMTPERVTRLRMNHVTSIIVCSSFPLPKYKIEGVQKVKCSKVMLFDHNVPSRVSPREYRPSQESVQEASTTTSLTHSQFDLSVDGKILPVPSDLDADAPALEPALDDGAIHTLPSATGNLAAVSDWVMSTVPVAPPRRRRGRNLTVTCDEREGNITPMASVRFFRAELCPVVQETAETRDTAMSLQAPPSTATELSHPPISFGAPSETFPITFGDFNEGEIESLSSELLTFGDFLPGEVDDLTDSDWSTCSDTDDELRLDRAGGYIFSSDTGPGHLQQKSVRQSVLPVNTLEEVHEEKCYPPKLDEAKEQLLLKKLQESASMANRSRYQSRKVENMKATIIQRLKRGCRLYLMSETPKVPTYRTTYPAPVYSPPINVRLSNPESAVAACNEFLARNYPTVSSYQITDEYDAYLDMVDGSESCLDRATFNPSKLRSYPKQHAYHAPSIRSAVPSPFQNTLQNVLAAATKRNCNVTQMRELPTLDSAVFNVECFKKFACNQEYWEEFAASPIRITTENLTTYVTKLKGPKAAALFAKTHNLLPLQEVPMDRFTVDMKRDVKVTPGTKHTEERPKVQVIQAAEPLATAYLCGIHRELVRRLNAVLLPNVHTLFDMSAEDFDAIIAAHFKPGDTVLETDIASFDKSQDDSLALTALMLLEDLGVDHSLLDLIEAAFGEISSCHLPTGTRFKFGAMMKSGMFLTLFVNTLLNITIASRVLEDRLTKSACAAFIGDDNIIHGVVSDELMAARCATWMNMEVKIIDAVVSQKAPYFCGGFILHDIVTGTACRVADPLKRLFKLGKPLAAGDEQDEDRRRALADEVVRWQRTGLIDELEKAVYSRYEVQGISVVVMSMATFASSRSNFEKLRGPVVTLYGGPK", "experiment": "Primary qHTS for inhibitors of NSP2Pro chikungunya virus (CHIKV); further: nearly all actives have a fitted effect of over 60% in size", "conditions": "FRET peptide cleavage, fluorescence 1 h; series mostly up to 24.9 µM; activity change, negative = inhibition: at the top concentration", "description": "PI: Natalia J. Martinez Ph.D. National Center for Advancing Translational Sciences (NCATS), National Institute of Health (NIH), Rockville, Maryland Chikungunya virus (CHIKV) is a mosquito-borne RNA virus that has emerged as one of the most important global arboviral threats in the last decade. Although the first CHIKV vaccine has recently been FDA approved for use in healthy adults at increased risk, to date, there are no available antiviral drugs for CHIKV infection. CHIKV nsP2 protease plays a crucial role in the processing of the viral polypeptide precursor to release enzymes required for viral replication, thus making it a promising drug target for antiviral discovery. Here, we established a high-throughput pipeline to identify small molecule inhibitors of nsP2 proteolytic activity. The pipeline is composed of a suite of 1,536-well in vitro assays to support quantitative high-throughput (qHTS) screening campaigns. Specifically, we developed a fluorescence resonance energy transfer (FRET)-based assay using a fluorogenic peptide substrate encompassing an endogenous cleavage site and purified recombinant protease domain (nsP2pro). Using this assay, we interrogated ~37,000 small molecules, including those in drug repurposing libraries as well as chemically diverse and medicinal chemistry-friendly compounds. Hits were selected for follow-up validation against full-length nsP2 and an additional peptide. FRET-based 1,536-well assays for papain, hepatitis C virus NS3-4A, and human furin proteases were implemented to characterize compound selectivity. […] Novel compounds were identified to be potential nsP2 inhibitors and molecular docking analyses were performed to explain the binding mode of selected hits. In vitro antiviral activity was evaluated for a subset of compounds using a high-throughput CHIKV infection assay. To our knowledge, the pipeline presented here is unprecedented for CHIKV antiviral discovery research.\nPROTOCOL TABLE (as described by Inglese J, Shamu CE and Guy RK. 2007) SEQUENCE No. (e.g., 1, 2, 3, etc.); […] (e.g., Cells, Incubation, Reagent, etc.); VALUE; DESCRIPTION. 1; Control / Compound; 20 nL; Echo 655 acoustic dispenser, Greiner 1536-well solid bottom black plate. 2; Enzyme; 4 uL; BioRAPTR FRD liquid dispenser (Beckman Coulter). 3; Incubation; 15 min; room temperature. 4; Reagent; 4 uL; 2.5 uM Peptide 2 substrate. 5; Incubation; 1 hr; room temperature. 6; Detection; Fluorescence; WiewLux microplate reader (PerkinElmer), 525 nm excitation, 598/25 nm emission. NOTES (numbers refer to sequence numbers above). 1. Briefly, 20 nL DMSO, positive control ZnAc (20nM final concentration), and test compounds were transferred into a 1,536-well solid bottom black plate (789176-F, Greiner One) via Echo 655 acoustic dispenser (Beckman Coulter). For primary screens, compounds were tested at 7 concentrations, 1:3 dilution points ranging from 25 uM to 34 nM. Follow-up confirmatory screens were carried out at 11 concentrations, 1:3 dilution points from 25 uM to 0.42 nM. 2. Four uL nsP2pro enzyme mix (150 nM final concentration) in 10 mM Tris-HCl pH 8.0 with 0.01% Tween 20 assay buffer was dispensed into the plate using a BioRAPTR FRD liquid dispenser (Beckman Coulter). 3. The plate was incubated at room temperature (protected from light) for 15 min 4. Four microliter of peptide 2 substrate (2.5 uM final concentration) in assay buffer was added to the plate. 5. After 1 hour, plates were immediately read on a ViewLux high-throughput CCD imager (Exposure = 10 sec, Gain = High, Speed = Slow, Binning = 2X). The above assay was also incorporated in the NCATS HTS facility41, which allowed for robotic liquid and compound dispensing, microplate handling, and fluorescence reading.. REFERENCE: Inglese J, Shamu CE and Guy RK, Reporting data from high throughput screening of small molecule libraries, Nature Chemical Biology, 2007, 3(8): 438-441. doi.org/10.1038/nchembio0807-438."}
{"smiles": "CN(Cc1ccccc1)C(=O)c1cn(C)c2ccc(S(=O)(=O)N(C)C3CCCCC3)cc2c1=O", "activity change, negative = inhibition": "-8.33% (inactive)"}
{"smiles": "Cc1c(Cl)cccc1NC(=O)N1CCN(C(=O)c2nsc3ccccc23)CC1", "activity change, negative = inhibition": "-22.7% (inactive)"}
{"smiles": "CC1=C[C@@H](CNC2CCOCC2)[C@H](C(C)C)C[C@H]1Cc1nc2ccc(F)cc2[nH]1", "activity change, negative = inhibition": "3.26% [at 39.2 µM] (inactive)"}
{"smiles": "O=C(Cc1ccccc1)Nc1sc2c(c1C(=O)Nc1ccc(Br)cc1)CCC2", "outcome": "inactive"}
{"smiles": "Cc1ncc([N+](=O)[O-])n1C[C@H](O)CN1CCOCC1", "activity change, negative = inhibition": "11.8% (inactive)"}
{"smiles": "N#Cc1ccc(-c2ccc(NC(=O)c3cccs3)cn2)cc1", "activity change, negative = inhibition": "4.86% (inactive)"}
{"smiles": "Cn1nnnc1Sc1ncnc2scc(-c3ccccc3[N+](=O)[O-])c12", "activity change, negative = inhibition": "-0.0419% (inactive)"}
{"smiles": "COc1ccc(C2=NS(=O)(=O)N(C)C(C(=O)NC(C)c3ccccc3)=C2)cc1", "note": "(stereo unspecified)", "activity change, negative = inhibition": "-13.3% (inactive)"}
{"smiles": "CCC(=O)N1CCc2cc(Br)cc(S(=O)(=O)CCC(=O)NCc3ccccc3OC)c21", "activity change, negative = inhibition": "-13.4% (inactive)"}
{"smiles": "CCOc1ccc(N(Cc2ccccc2)C(=O)c2nc(SCC)ncc2Cl)cc1", "activity change, negative = inhibition": "4.15% (inactive)"}
{"smiles": "C=CS(=O)(=O)N1CCCN(c2cc(NCCC(=O)O)nc(-c3ccccn3)n2)CC1", "activity change, negative = inhibition": "166% (inactive)"}
{"smiles": "Cc1cc(C(=O)Nc2cccc(C(F)(F)F)c2)c2c(C)nn(-c3cccc(F)c3)c2n1", "activity change, negative = inhibition": "46.5% (inactive)"}
{"smiles": "O=S(=O)(NCCc1noc(-c2ccccc2)n1)c1ccc2c(c1)OCCO2", "activity change, negative = inhibition": "-3.1% (inactive)"}
{"smiles": "CCOC(=O)c1c(S(=O)(=O)NCC(=O)Nc2ccc(Cl)c(C(F)(F)F)c2)c(C)n(C)c1C", "activity change, negative = inhibition": "-19.1% (inactive)"}
{"smiles": "COc1ccccc1-c1nnc2n1N=C(c1ccc(OC(F)F)c(OCC3CC3)c1)CS2", "activity change, negative = inhibition": "-5.34% (inactive)"}
{"smiles": "CC1CCC2(C)C(CC(O)C(O)C23CO3)C1(C)CCC1=CC(O)OC1=O", "note": "(stereo unspecified)", "outcome": "inactive"}
{"smiles": "COCCNc1ncnc2c1c(-c1ccccc1)cn2-c1ccc(C)c(Cl)c1", "activity change, negative = inhibition": "-18.5% (inactive)"}
{"smiles": "COc1ccccc1OCCCn1c(-c2ccc(Cl)cc2)nc2ccccc2c1=O", "activity change, negative = inhibition": "-10.8% (inactive)"}
{"smiles": "CC(NC(=O)c1cc(Sc2ccc(F)cc2F)nc2ccccc12)c1ccccc1", "note": "(stereo unspecified)", "activity change, negative = inhibition": "-18.2% (inactive)"}
{"smiles": "COc1ccc(CCn2cc3c(c2-c2ccc(Br)cc2)c(=O)n(C)c(=O)n3C)cc1OC", "activity change, negative = inhibition": "-19.2% (inactive)"}
{"smiles": "Fc1ccc(CSc2nc(NCc3ccccc3)c3ccccc3n2)cc1", "activity change, negative = inhibition": "3.47% (inactive)"}
{"smiles": "Cc1ccccc1-c1nc(NCc2ccc(-c3cccnc3)cc2)c2ccccc2n1", "outcome": "inactive"}
{"smiles": "COc1ccc(C2=Nn3c(nnc3-c3ccccc3O)SC2)cc1", "activity change, negative = inhibition": "2.77% (inactive)"}
{"smiles": "CCOc1ccc(N(Cc2ccccc2)C(=O)c2nc(S(C)(=O)=O)ncc2Cl)cc1", "Potency": "5.01 µM (active)"}
{"smiles": "CCC(CC)c1nn2cc(-c3ccccc3)nc2s1", "activity change, negative = inhibition": "-32.1% (inactive)"}
{"smiles": "CCc1nc(-c2ccc(OC3CCN(C(=O)Cc4c[nH]c5ccccc45)C3)cc2)no1", "note": "(stereo unspecified)", "activity change, negative = inhibition": "-4.97% (inactive)"}
{"smiles": "CC(C)NC(=O)NCC1Cn2cccc2C(=O)N1Cc1ccccc1", "note": "(stereo unspecified)", "activity change, negative = inhibition": "-12.1% (inactive)"}
{"smiles": "Cc1cnc(C2CCC2)n1C1CCN(C(=O)CCC2CCCC2)CC1", "activity change, negative = inhibition": "-1.69% (inactive)"}
{"smiles": "COc1cccc(-c2nc(S(=O)(=O)c3ccc(C)cc3)c(NCc3ccccc3)o2)c1", "outcome": "inactive"}
{"smiles": "O=C(Cn1ccn2nc3c(c2c1=O)CCCCC3)NCc1ccccc1Cl", "activity change, negative = inhibition": "-6.55% (inactive)"}
{"smiles": "CNC(=O)[C@@H](Cc1ccccc1)N1CCC[C@H]1C(=O)NCC1CC1", "outcome": "inactive"}
{"smiles": "FC(F)(F)c1cc(Nc2nc3ccccc3c3nncn23)ccc1Cl", "activity change, negative = inhibition": "-5.64% (inactive)"}
{"smiles": "Cc1ccc(N2CCN(C(=O)CCc3c(C)nc4c(c3C)c(=O)n(C)c(=O)n4C)CC2)c(C)c1", "activity change, negative = inhibition": "-6.64% (inactive)"}
{"smiles": "C=CC(=O)c1ccc2ccccc2c1", "Potency": "9.88 µM (active)"}
{"smiles": "CN[C@H]1CN(c2ccc3c(=O)c(C(=O)O)cn(-c4nccs4)c3n2)C[C@@H]1OC", "activity change, negative = inhibition": "-5.01% [at 5.1 µM] (inactive)"}
{"smiles": "CC(C)c1nccn1CCCNc1nc(-c2ccncc2)nc2c1cnn2C", "outcome": "inactive"}
{"smiles": "CCOC(=O)c1cccc(NC(=O)Cn2cnc3nc4c(cc3c2=O)CCCC4)c1", "activity change, negative = inhibition": "-27.2% (inactive)"}
{"smiles": "O=C(Cn1nc(C2CC2)ccc1=O)NCCc1ccccc1", "activity change, negative = inhibition": "-6.14% (inactive)"}
{"smiles": "O=C(Nc1ccc(O)c(-c2nc3ccccc3o2)c1)c1ccc(-c2cccc(Cl)c2)o1", "activity change, negative = inhibition": "-11.1% (inactive)"}
{"smiles": "Cc1ccccc1[C@@H](C(=O)NC1CCCCC1)N(C(=O)Cn1ccnc1C)c1cccc(F)c1", "activity change, negative = inhibition": "4.93% (inactive)"}
{"smiles": "O=C(Nc1nc(-c2ccccc2)cs1)c1ccncc1NS(=O)(=O)c1ccc(Cl)cc1", "activity change, negative = inhibition": "2.25% (inactive)"}
{"smiles": "COc1cccc(-n2ccn(CC(=O)NCc3ccc(C)cc3)c(=O)c2=O)c1", "outcome": "inactive"}
{"smiles": "COc1cccc(-c2cn3c(n2)N(C(=O)c2cnccn2)CCC3)c1", "activity change, negative = inhibition": "5.42% (inactive)"}
{"smiles": "CCOCCOC1CCN(S(=O)(=O)c2ccc(OC)cc2)CC1", "outcome": "inactive"}
{"smiles": "COc1ccc(CN2CCN(CCCSc3cc(C(C)(C)C)c(O)c(C(C)(C)C)c3)CC2)c(OC)c1OC", "activity change, negative = inhibition": "11.3% [at 5.1 µM] (inactive)"}
{"smiles": "CCOc1ccc(CCNC(=O)c2c(C)oc3ncn(C)c(=O)c23)cc1", "activity change, negative = inhibition": "-10.1% (inactive)"}
